Results taken from PubChem BioAssay (NCI).
About 79,000 compounds went through this panel and 15% of them were active in at least one assay; those are over-represented in the sample as a whole. A number with no mark means an inactive call. Activity calls are given as the source filed them. No stated cut-off is given here; in the data, active means growth inhibition above about 70%; inactive means the rest.

test: NCI Yeast Anticancer Drug Screen. Data for the sgs1 mgt1 strain (AID 161);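 further: 0% = growth of cultures given vehicle only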; details: S. cerevisiae sgs1 mgt1 strain, at 50.0 µM (retest, dose inferred, filed as 5.0), hits give high values
How it was run: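 Growth of a repair-deficient yeast mutant was monitored after compound treatment and expressed as inhibition relative to vehicle-treated cultures.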

Row | Structure (SMILES) | growth inhibition
1 | COc1ccc(-c2cc3ccccc3c(=O)n2Cc2ccccc2)cc1 | 73% (active)
2 | CN(C)CCCNCC(=O)Nc1ccc(S(=O)(=O)c2ccc(NC(=O)CNCCCN(C)C)cc2)cc1 | 95% (active)
3 | O=C1NN=C(c2ccc(Cl)cc2)CC1C1C(=O)N(c2ccccc2)N=C1c1ccccc1 (configuration not stated) | 98% (active)
4 | Cc1ccc(S(=O)(=O)NCCSSCCNS(=O)(=O)c2ccc(C)cc2)cc1 | 98% (active)
5 | O=C(CC(=O)c1ccccc1)CC(=O)c1ccccc1Br | 93% (active)
6 | Nc1ncc2ccccc2c1-c1ccc(NC(=O)CCCl)cc1 | 39%
7 | CC1=NC(=Cc2cccc(Cl)c2)C(=O)N1n1c(-c2ccccc2)nc2ccccc2c1=O | 71% (active)
8 | CCCOC(=O)CCCC(=O)N(CC)CC | -9%
9 | C=C1C(=O)[C@@]23CC[C@H]4[C@@](C)(CCC[C@@]4(C)C(=O)OC)[C@@H]2CC[C@]1(O)C3 | 99% (active)
10 | CCCCN(CCCC)CCC(=O)c1ccc2c(ccc3ccccc32)c1 | 99% (active)
11 | CC1CCC2(C)C(CC=C(C=O)C2(O)C=O)C12CO2 (configuration not stated) | 99% (active)
12 | CN(C)CC1CC/C(=C\c2ccc(Cl)c(Cl)c2)C1=O (configuration not stated) | 98% (active)
13 | CCS(=O)(=O)c1ccc(NC(=O)OC2CCCCCCC2)cc1 | 74% (active)
14 | CC(=O)OC1CCCCCCCCCCC12OCCO2 (configuration not stated) | 99% (active)
15 | CC(=O)OCc1cc2c(s1)C(=O)c1sccc1C2=O | 15%
16 | O=C1C=CC(=O)c2nc3ccccc3nc21 | 98% (active)
17 | Cc1ccccc1C1c2c(C)cccc2C(=O)CC1CC(=O)O (configuration not stated) | 75% (active)
